Laboratory results published in PubChem BioAssay (EPA / NIEHS).
Records with an inconclusive call do not appear. Active and inactive are the calls of the source. Rule for the calls, unless noted: active = hit-call score of the fitted dose curve at least 0.9, where 1 is the maximum; inconclusive = response in the unintended direction; inactive = score below 0.9.

Legend:
[1] = ATG_TAL_CIS: Attagene CIS-FACTORIAL HepG2 Assay for human TAL Basal Promoter (AID 2282966; active = hit-call score of the fitted dose curve at least 0.9, where 1 is the maximum; inactive = score below 0.9;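 note: background control endpoint measuring basal TAL promoter reporter mRNA not a specific factor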); settings: HepG2 Attagene cis-factorial TAL promoter reporter; actives raise or lower the signal
Method in brief: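 HepG2 cells were transiently transfected with promoter-driven multiplexed reporter units and dosed for 24 h. Reporter mRNA was measured by RT-PCR with capillary electrophoresis fluorescence; bidirectional fits used DMSO as baseline, serving as a background control.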

[2] = ATG_TGFb_CIS: Attagene CIS-FACTORIAL HepG2 Assay for human Transforming Growth Factor (TGF) (AID 2282967; active = hit-call score of the fitted dose curve at least 0.9, where 1 is the maximum; inactive = score below 0.9); settings: HepG2 Attagene CIS TGFb reporter, mRNA transcription; actives raise or lower the signal
Method in brief: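 Cells were dosed for 24 hours, after which total RNA was reverse-transcribed and reporter sequences amplified, labeled and sized by capillary electrophoresis. Activity was fitted in both directions against DMSO.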

[3] = ATG_VDRE_CIS: Attagene CIS-FACTORIAL HepG2 Assay for human Vitamin D Receptor Element (VDRE) (AID 2282968; active = hit-call score of the fitted dose curve at least 0.9, where 1 is the maximum; inactive = score below 0.9); settings: HepG2 VDRE cis-reporter transcription, actives raise or lower the signal
Method in brief: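 In transiently transfected HepG2 liver cells, gain or loss of reporter mRNA after 24 h exposure is scored relative to DMSO, using fluorescence detection by capillary electrophoresis of RT-PCR products.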

[4] = molecular target: Nuclear receptor subfamily 1 group I member 3 (Homo sapiens) (UniProt Q14994); experiment: ATG_CAR_TRANS: Attagene TRANS-FACTORIAL HepG2 Assay for human Constitutive Androstane Receptor (CAR) (AID 2282969); settings: HepG2 Attagene TRANS-FACTORIAL CAR reporter;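 note: activators raise reporter mRNA above DMSO so AC50 marks induction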
Sequence of Nuclear receptor subfamily 1 group I member 3 (Homo sapiens) (Q14994 whole entry, looked up, the tested form may be a part): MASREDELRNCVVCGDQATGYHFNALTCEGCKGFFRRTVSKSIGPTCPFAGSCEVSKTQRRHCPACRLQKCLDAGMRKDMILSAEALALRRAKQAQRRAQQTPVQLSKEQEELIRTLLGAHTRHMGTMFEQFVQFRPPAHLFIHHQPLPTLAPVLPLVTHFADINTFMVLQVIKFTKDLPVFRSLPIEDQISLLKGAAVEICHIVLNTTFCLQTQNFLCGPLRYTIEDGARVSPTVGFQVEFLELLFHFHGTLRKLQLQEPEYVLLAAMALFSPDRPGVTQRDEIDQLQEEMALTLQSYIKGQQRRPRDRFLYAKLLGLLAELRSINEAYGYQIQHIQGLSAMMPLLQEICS
Method in brief: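 Readout is reporter mRNA induction, quantified by fluorescent primer extension and capillary electrophoresis after RT-PCR. Cells were HepG2 transiently carrying chimeric NR-Gal4 constructs with GAL4-UAS reporters, treated for 24 h; activity scored upward from DMSO.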

[5] = molecular target: X-box-binding protein 1 (Homo sapiens) (UniProt P17861); experiment: ATG_Xbp1_CIS: Attagene CIS-FACTORIAL HepG2 Assay for human X-box Binding Protein 1 (XBP1) (AID 2282972; active = hit-call score of the fitted dose curve at least 0.9, where 1 is the maximum; inactive = score below 0.9); settings: HepG2 XBP1 cis-element reporter, Attagene multiplex; actives raise or lower the signal
Sequence of X-box-binding protein 1 (Homo sapiens) (P17861 whole entry, looked up): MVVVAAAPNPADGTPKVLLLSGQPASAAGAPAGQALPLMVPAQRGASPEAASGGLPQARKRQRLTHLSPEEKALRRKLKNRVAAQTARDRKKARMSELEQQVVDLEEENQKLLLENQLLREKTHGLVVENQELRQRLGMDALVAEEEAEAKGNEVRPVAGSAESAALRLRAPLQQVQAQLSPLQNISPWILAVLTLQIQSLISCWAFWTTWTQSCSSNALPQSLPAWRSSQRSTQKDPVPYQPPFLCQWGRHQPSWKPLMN
Method in brief: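 HepG2 cells transiently transfected with multiple cis-element reporter units report endogenous TF activity; 24 h exposure, then reporter mRNA measured by RT-PCR, 6-FAM labelling, HpaI digestion and capillary electrophoresis. Bidirectional fitting versus DMSO.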

[6] = ATG_M_06_TRANS: Attagene TRANS-FACTORIAL HepG2 Assay for M06 Transcription Factor (Internal Marker) (AID 2282983); settings: HepG2 Attagene TRANS M06 internal marker reporter;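 note: reporter transcript level by RT-PCR then capillary electrophoresis fluorescence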
Method in brief: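 HepG2 cells transiently transfected with multiplexed GAL4-UAS reporter transcription units; after 24 h compound exposure, reporter mRNA measured by RT-PCR, FAM-labelled primer extension, HpaI digestion and capillary electrophoresis. Gain-of-signal fitted versus DMSO baseline; background control readout.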

[7] = molecular target: Transcriptional activator Myb (Homo sapiens) (UniProt P10242); experiment: ATG_Myb_CIS: Attagene CIS-FACTORIAL HepG2 Assay for human Myeloblastosis (Myb) Proto-Oncogene Transcription Factor (AID 2282986; active = hit-call score of the fitted dose curve at least 0.9, where 1 is the maximum; inactive = score below 0.9); settings: HepG2 Attagene CIS-FACTORIAL Myb reporter transcription; actives raise or lower the signal
Sequence of Transcriptional activator Myb (Homo sapiens) (P10242 whole entry, looked up): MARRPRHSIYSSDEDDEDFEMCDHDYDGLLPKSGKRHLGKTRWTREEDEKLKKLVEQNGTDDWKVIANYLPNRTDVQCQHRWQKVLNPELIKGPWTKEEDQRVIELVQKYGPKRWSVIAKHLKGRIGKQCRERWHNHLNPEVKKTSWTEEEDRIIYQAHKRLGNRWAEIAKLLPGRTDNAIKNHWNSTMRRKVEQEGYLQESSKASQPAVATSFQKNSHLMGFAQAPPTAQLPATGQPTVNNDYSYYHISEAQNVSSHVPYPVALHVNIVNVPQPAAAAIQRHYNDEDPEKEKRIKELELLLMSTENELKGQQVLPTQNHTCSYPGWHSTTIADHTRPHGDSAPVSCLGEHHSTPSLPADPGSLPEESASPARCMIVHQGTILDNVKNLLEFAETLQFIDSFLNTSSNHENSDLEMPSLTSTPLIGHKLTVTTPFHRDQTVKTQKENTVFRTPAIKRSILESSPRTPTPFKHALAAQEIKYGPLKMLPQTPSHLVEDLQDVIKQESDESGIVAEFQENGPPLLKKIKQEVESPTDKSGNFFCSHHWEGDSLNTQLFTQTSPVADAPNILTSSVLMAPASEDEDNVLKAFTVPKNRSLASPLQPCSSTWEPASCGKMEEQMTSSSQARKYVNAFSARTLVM
Method in brief: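 Reporter mRNA is quantified by RT-PCR and capillary electrophoresis 24 h after dosing HepG2 cells transfected with cis-regulated reporter units, which track endogenous transcription factor activity. Gain and loss of signal are fitted versus DMSO baseline.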

[8] = molecular target: Estrogen receptor (Homo sapiens) (UniProt P03372); experiment: ATG_ERa_TRANS: Attagene TRANS-FACTORIAL HepG2 Assay for human Estrogen Receptor alpha (ERa) (AID 2282970); settings: HepG2 Attagene TRANS ERa GAL4 reporter, mRNA
Sequence of Estrogen receptor (Homo sapiens) (P03372 whole entry, looked up, the tested form may be a part): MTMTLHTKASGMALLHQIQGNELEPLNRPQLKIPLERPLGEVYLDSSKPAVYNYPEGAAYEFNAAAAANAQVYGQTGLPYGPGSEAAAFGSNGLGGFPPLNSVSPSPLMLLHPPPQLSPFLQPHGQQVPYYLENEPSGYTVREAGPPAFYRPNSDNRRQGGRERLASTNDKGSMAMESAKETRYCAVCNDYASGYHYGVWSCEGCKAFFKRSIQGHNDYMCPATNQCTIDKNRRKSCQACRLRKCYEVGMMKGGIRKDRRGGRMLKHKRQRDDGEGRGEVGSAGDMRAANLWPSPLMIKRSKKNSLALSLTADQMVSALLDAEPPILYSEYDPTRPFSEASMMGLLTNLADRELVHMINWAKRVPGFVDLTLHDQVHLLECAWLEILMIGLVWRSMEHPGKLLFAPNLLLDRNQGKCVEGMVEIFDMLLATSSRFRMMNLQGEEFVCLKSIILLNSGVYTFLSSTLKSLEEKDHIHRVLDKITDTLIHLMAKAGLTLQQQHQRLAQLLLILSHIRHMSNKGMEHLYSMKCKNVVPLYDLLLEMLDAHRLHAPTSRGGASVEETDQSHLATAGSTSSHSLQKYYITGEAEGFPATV
Method in brief: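 HepG2 cells transiently transfected with multiplexed GAL4-UAS reporter units; ERa activity read via exogenous chimeric NR-Gal4 protein. After 24 hour compound exposure, reporter mRNA measured by RT-PCR with 6-FAM labelling and capillary electrophoresis; gain-of-signal fitted relative to DMSO.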

[9] = molecular target: Steroid hormone receptor ERR1 (Homo sapiens) (UniProt P11474); experiment: ATG_ERRa_TRANS: Attagene TRANS-FACTORIAL HepG2 Assay for human Estrogen-Related Receptor alpha (ERRa) (AID 2282971); settings: HepG2 Attagene TRANS reporter, ERRa transactivation
Method in brief: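 HepG2 cells transiently transfected with multiplexed GAL4-UAS reporter units reading chimeric ERRa-Gal4 activity; 24 h compound exposure. Reporter mRNA measured by RT-PCR, 6-FAM labelling, HpaI digest and capillary electrophoresis; gain of signal fitted versus DMSO baseline.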

[10] = molecular target: Androgen receptor (Homo sapiens) (UniProt P10275); experiment: ATG_AR_TRANS: Attagene TRANS-FACTORIAL HepG2 Assay for human Androgen Receptor (AR) (AID 2282973); settings: HepG2 Attagene TRANS-FACTORIAL AR reporter transcription
Sequence of Androgen receptor (Homo sapiens) (P10275 whole entry, looked up, the tested form may be a part): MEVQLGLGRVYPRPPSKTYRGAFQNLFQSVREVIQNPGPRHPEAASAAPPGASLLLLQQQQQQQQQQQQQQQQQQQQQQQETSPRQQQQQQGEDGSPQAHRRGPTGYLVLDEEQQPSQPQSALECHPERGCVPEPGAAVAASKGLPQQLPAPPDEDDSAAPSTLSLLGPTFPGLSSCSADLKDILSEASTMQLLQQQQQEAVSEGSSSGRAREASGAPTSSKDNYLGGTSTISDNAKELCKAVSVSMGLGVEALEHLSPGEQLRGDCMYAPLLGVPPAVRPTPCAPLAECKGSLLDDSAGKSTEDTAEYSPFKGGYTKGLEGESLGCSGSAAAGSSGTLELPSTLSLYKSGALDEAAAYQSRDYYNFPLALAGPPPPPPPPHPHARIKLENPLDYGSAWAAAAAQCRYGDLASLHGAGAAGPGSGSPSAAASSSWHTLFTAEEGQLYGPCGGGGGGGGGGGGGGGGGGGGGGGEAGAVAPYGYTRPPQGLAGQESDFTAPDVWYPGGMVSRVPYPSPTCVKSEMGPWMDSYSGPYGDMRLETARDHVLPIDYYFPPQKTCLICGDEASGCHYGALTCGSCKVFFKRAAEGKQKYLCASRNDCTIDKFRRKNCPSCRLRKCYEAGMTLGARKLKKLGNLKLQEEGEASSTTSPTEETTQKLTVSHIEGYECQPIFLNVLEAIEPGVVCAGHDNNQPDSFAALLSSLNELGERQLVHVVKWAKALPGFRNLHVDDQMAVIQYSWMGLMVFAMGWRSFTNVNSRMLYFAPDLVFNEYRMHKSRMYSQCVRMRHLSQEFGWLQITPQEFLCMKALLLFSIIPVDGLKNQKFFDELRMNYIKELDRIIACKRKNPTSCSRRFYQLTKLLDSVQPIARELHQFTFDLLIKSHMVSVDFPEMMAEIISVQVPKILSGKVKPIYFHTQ
Method in brief: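 HepG2 cells transiently transfected with multiplexed GAL4-UAS reporter units and chimeric NR-Gal4 fusion; 24 h compound exposure. Reporter mRNA measured by RT-PCR, 6-FAM labelling, HpaI digestion and capillary electrophoresis; gain-of-signal fitted relative to DMSO baseline.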

[11] = molecular target: Glucocorticoid receptor (Homo sapiens) (UniProt P04150); experiment: ATG_GR_TRANS: Attagene TRANS-FACTORIAL HepG2 Assay for human Glucocorticoid Receptor (GR) (AID 2282978); settings: HepG2 Attagene TRANS GR reporter, mRNA transcription;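 note: activators score as hits since higher reporter transcript over DMSO is fitted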
Sequence of Glucocorticoid receptor (Homo sapiens) (P04150 whole entry, looked up, the tested form may be a part): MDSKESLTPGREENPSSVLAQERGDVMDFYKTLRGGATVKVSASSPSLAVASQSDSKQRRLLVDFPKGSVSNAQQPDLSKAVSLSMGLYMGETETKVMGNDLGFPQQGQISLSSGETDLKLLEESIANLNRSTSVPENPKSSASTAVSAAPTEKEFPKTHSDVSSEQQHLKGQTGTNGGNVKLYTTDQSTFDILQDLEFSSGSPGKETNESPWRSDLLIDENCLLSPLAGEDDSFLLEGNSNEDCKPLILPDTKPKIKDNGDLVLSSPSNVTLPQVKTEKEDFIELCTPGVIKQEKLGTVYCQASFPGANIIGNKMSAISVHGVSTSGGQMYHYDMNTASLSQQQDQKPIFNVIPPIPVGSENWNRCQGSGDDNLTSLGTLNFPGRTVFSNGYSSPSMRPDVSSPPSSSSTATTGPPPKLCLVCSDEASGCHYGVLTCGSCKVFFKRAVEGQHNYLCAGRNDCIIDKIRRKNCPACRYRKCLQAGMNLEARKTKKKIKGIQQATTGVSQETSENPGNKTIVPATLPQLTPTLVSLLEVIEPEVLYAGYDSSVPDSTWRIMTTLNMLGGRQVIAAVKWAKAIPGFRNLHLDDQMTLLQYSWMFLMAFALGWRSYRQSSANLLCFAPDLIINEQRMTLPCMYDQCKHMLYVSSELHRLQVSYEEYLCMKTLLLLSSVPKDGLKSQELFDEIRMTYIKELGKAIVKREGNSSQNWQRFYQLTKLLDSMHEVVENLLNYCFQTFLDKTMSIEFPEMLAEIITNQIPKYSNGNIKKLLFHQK
Method in brief: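 Readout is reporter transcript from a chimeric GR-Gal4 acting on GAL4-UAS in transfected human HepG2 liver cells after 24 h exposure, quantified by RT-PCR and capillary electrophoresis. Activation fitted upward against DMSO.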

[12] = molecular target: Hepatocyte nuclear factor 4-alpha (Homo sapiens) (UniProt P41235); experiment: ATG_HNF4a_TRANS: Attagene TRANS-FACTORIAL HepG2 Assay for human Hepatocyte Nuclear Factor 4 alpha (HNF4a) (AID 2282982); settings: HepG2 HNF4a transactivation reporter, mRNA readout
Sequence of Hepatocyte nuclear factor 4-alpha (Homo sapiens) (P41235 whole entry, looked up): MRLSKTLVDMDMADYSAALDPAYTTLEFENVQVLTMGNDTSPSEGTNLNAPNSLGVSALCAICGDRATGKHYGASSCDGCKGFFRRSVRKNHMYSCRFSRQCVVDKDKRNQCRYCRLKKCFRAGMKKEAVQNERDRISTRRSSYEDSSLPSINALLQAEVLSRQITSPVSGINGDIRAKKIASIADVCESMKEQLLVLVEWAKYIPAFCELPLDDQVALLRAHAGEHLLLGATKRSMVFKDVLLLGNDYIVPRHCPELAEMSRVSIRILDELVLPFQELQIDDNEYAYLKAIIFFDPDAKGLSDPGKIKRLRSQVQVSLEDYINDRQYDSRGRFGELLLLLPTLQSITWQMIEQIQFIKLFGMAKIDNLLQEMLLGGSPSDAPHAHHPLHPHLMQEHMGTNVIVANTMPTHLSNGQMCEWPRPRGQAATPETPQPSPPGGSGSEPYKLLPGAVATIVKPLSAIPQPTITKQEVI
Method in brief: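 Transfected HepG2 reporter cells are dosed for 24 h; reporter RNA is reverse-transcribed, amplified, fluorescently labelled and HpaI-digested before CE sizing. Positive-direction fit against DMSO.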

[13] = molecular target: Bile acid receptor (Homo sapiens) (UniProt Q96RI1); experiment: ATG_FXR_TRANS: Attagene TRANS-FACTORIAL HepG2 Assay for Farnesoid X Receptor (FXR) (AID 2282979); settings: HepG2 Attagene TRANS FXR-GAL4 reporter transcription;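 note: hits raise reporter mRNA above DMSO so AC50 marks FXR activation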
Sequence of Bile acid receptor (Homo sapiens) (Q96RI1 whole entry, looked up, the tested form may be a part): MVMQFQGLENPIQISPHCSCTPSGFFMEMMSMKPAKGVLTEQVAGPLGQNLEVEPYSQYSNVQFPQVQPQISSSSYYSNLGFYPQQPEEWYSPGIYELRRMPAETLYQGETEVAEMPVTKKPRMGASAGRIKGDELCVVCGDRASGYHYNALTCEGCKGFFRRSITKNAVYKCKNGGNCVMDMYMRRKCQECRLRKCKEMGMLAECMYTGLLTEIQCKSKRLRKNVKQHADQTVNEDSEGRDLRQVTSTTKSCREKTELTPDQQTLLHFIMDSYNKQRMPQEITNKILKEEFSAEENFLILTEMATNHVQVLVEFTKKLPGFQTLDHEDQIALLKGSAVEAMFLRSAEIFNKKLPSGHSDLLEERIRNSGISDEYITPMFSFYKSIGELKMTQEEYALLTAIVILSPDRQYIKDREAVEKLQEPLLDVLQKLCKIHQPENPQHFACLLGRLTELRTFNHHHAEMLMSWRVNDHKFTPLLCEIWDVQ
Method in brief: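 HepG2 cells transiently transfected with reporter constructs in which a chimeric FXR-GAL4 protein drives a GAL4-UAS reporter; 24 h compound exposure. Reporter mRNA measured by RT-PCR, FAM labelling, HpaI digestion and capillary electrophoresis; gain-of-signal versus DMSO.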

[14] = molecular target: Oxysterols receptor LXR-beta (Homo sapiens) (UniProt P55055); experiment: ATG_LXRb_TRANS: Attagene TRANS-FACTORIAL HepG2 Assay for human Liver X Receptor beta (LXRb) (AID 2282981); settings: HepG2 Attagene TRANS GAL4-LXRb reporter, mRNA
Method in brief: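 Cells: HepG2, transiently transfected with GAL4-UAS reporter units plus LXRb-Gal4 fusion. Treatment: 24 h. Detection: reporter mRNA by RT-PCR, 6-FAM labelling, HpaI digestion, capillary electrophoresis.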

[15] = ATG_M_32_TRANS: Attagene TRANS-FACTORIAL HepG2 Assay for M32 Transcription Factor (Internal Marker) (AID 2282984); settings: HepG2 Attagene TRANS M32 internal marker reporter
Method in brief: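 Using transiently transfected HepG2 cells exposed to test chemicals for 24 h, reporter transcripts are converted to labelled cDNA fragments and quantified by capillary electrophoresis. DMSO defines the activity baseline.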

[16] = ATG_M_19_TRANS: Attagene TRANS-FACTORIAL HepG2 Assay for M19 Transcription Factor (Internal Marker) (AID 2282974); settings: HepG2 Attagene TRANS-FACTORIAL M19 internal marker reporter
Method in brief: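 Background-control readout: after 24 h chemical exposure of transfected HepG2 carrying GAL4-driven reporter units, RNA was reverse-transcribed, amplified, fluorescently labeled and sized by capillary electrophoresis; gain-of-signal fit against DMSO.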

[17] = molecular target: Estrogen-related receptor gamma (Homo sapiens) (UniProt P62508); experiment: ATG_ERRg_TRANS: Attagene TRANS-FACTORIAL HepG2 Assay for human Estrogen-Related Receptor gamma (ERRg) (AID 2282977); settings: HepG2 Attagene TRANS reporter, ERRg transactivation;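 note: hits increase reporter signal over DMSO so potencies reflect activators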
Method in brief: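 HepG2 cells transiently transfected with multiplexed GAL4-UAS reporter units and chimeric NR-Gal4 constructs were exposed to test chemicals for 24 h. Reporter mRNA was measured by RT-PCR, 6-FAM primer extension, HpaI digestion and capillary electrophoresis; gain-of-signal versus DMSO.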

[18] = molecular target: Oxysterols receptor LXR-alpha (Homo sapiens) (UniProt Q13133); experiment: ATG_LXRa_TRANS: Attagene TRANS-FACTORIAL HepG2 Assay for human Liver X Receptor alpha (LXRa) (AID 2282980); settings: HepG2 Attagene TRANS reporter, LXRa transactivation
Sequence of Oxysterols receptor LXR-alpha (Homo sapiens) (Q13133 whole entry, looked up, the tested form may be a part): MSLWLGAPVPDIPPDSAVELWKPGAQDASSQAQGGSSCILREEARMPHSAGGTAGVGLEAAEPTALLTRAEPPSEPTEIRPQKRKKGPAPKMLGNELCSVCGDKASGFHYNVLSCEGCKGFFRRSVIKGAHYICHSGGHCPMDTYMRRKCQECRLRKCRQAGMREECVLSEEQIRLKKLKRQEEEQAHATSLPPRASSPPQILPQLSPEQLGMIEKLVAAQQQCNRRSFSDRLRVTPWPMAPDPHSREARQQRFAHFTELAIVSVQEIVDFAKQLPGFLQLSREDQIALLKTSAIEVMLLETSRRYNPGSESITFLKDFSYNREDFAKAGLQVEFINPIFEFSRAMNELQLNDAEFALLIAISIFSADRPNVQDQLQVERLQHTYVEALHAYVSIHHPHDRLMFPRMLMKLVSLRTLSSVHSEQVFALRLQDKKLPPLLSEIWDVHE
Method in brief: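 HepG2 cells were transiently transfected with multiplexed reporter units driven by chimeric LXRa–GAL4 fusion proteins, then dosed for 24 h. Reporter mRNA was quantified by RT-PCR, fluorescent labelling and capillary electrophoresis; gain of signal fitted against DMSO baseline.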

[19] = ATG_GAL4_TRANS: Attagene TRANS-FACTORIAL HepG2 Assay for GAL4 (Internal Marker) (AID 2282976); settings: HepG2 Attagene TRANS GAL4 internal marker reporter
Method in brief: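 HepG2 cells transiently transfected with multiplexed GAL4-UAS reporter constructs were dosed for 24 h. Reporter mRNA was measured by RT-PCR, 6-FAM primer extension, HpaI digestion and capillary electrophoresis, and gain of signal was fitted relative to DMSO.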

[20] = molecular target: Nuclear receptor subfamily 4 group A member 2 (Homo sapiens) (UniProt P43354); experiment: ATG_NURR1_TRANS: Attagene TRANS-FACTORIAL HepG2 Assay for human Nuclear Receptor Related Protein 1 (NURR1) (AID 2282985); settings: HepG2 Attagene TRANS reporter, mRNA readout
Method in brief: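 Cells: HepG2, transiently transfected. Exposure: 24 h. Detection: fluorescence of labelled RT-PCR products separated by capillary electrophoresis; upward fit versus DMSO.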

Measured: AC50

CSC(C)(C)C=NO
inactive: [1] | [2] | [3] | [4] | [5] | [6] | [7]

C=CC(=O)OCC(CC)(COC(=O)C=C)COC(=O)C=C
active: [2] 49.4 µM | [3] 3.37 µM
inactive: [1] | [8] | [9] | [5] | [10] | [11] | [12] | [6] | [7]

ClC1=C(Cl)C2(Cl)C3C(Cl)C(Cl)CC3C1(Cl)C2(Cl)Cl (stereo not drawn)
active: [3] 3.76 µM | [8] 13.4 µM | [11] 100 µM | [13] 54.7 µM
inactive: [1] | [2] | [4] | [5] | [10] | [14] | [6] | [15] | [7]

O=C(O)C(F)(F)C(F)(F)C(=O)O
not listed: [9] | [10] | [11] | [15] | [19] | [20]
inactive: all other assays above

N#C/C=C/c1ccccc1
inactive: [1] | [2] | [3] | [4] | [5] | [10] | [12] | [6] | [15] | [7]

CCCCOCCOP(=O)(OCCOCCCC)OCCOCCCC
not listed: [9] | [10] | [13] | [16] | [17] | [20]
inactive: all other assays above

ClC(Cl)=C(c1ccc(Cl)cc1)c1ccccc1Cl
active: [1] 177 µM | [8] 2.02 µM | [5] 100 µM
not listed: [9] | [12] | [15] | [17] | [18] | [19]
inactive: all other assays above

O=C(O)C=CC(F)(C(F)(F)F)C(F)(F)F
not listed: [4] | [13] | [16] | [17] | [18] | [19] | [20]
inactive: all other assays above

CCCCN(CC)C(=O)SCCC
active: [8] 100 µM
not listed: [6] | [9] | [13] | [17] | [18] | [19] | [20]
inactive: all other assays above

O=P(Oc1ccccc1)(Oc1ccccc1)Oc1ccccc1
active: [3] 7.17 µM | [5] 49.4 µM | [20] 47.9 µM
not listed: [9] | [10] | [12] | [14] | [17] | [18]
inactive: all other assays above
